Results on five compounds are retold here after PubChem BioAssay.

The structures appear in SMILES notation. The source made the active and inactive calls.

The nature of assay [1]: E. coli DRC41 culture turbidity changes, primary screen, E. coli filamentation inducer project, strain DRC41, OD650, 48 h (AID 1152).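 Further: E. coli MC1000 strain DRC41 lacking acrAB efflux pump and sulA.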 The conditions noted are these: E. coli DRC41 (acrAB sulA), higher = more signal, called active from +8 up or from −8 down.
Assay [2] in a line: small-molecule binders of probe aLefty1, primary screen, biochemical, small-molecule microarray, 635/667 nm fluorescence (AID 1153).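 Further: score merges spot fluorescence with signal-to-noise ratio from the scanned slide images.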 The conditions noted are these: higher = more signal.
Assay [3] is described as follows: PSAC antagonists in infected red cells, primary screen, cell-based, P. falciparum Indochina, OD700, 1 h (AID 1154). The following applies: P. falciparum Indochina infected RBC osmotic lysis, higher = more signal, called active from +8 up or from −8 down.
Assay [4] can be described thus: PSAC antagonists in infected red cells, primary screen, cell-based, P. falciparum Indochina, OD700, 2 h (AID 1155).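 Further: lysis reports solute entry through the parasite surface anion channel PSAC; channel blockers reduce lysis of infected cells.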 The following applies: P. falciparum Indochina infected erythrocytes, osmotic lysis OD700; higher = more signal, called active from +8 up or from −8 down.
Assay [5] in a line: osmotic lysis modulators in infected erythrocytes, primary screen, PSAC antagonist project, cell-based, P. falciparum Indochina, OD700, 3 h (AID 1156). The following applies: higher = more signal, called active from +8 up or from −8 down.
Assay [6] is described as follows: PSAC antagonists in infected red cells, primary screen, cell-based, P. falciparum Indochina, OD700, 18 h (AID 1157). The conditions noted are these: P. falciparum Indochina infected erythrocytes, osmotic lysis OD700, 18 h; higher = more signal, called active from +8 up or from −8 down.
Assay [7] is described as follows: modulators of S6 phosphorylation in cells, primary screen, cell-based, A549, cytoblot, luminescence, serum-stimulated (AID 1158).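 Further: serum-stimulated A549 lung adenocarcinoma cells; signal is phosphorylated S6 detected by cytoblot immunostaining with HRP secondary.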 The conditions noted are these: A549 phospho-S6 cytoblot, 5 h, higher = more signal.
The target of assay [8] is NADPH oxidase 2 (Homo sapiens) (UniProt P04839). Description: NOX2-dependent H2O2 signal modulators, primary screen, NOX inhibitor project, cell-based, HEK293-NOX2, PMA-stimulated, Amplex Red fluorescence (AID 1159). Further: test concentration not given here. The conditions noted are these: 45 min, higher = more signal, called active from +8 up or from −8 down.
Assay [9] deals with NADPH oxidase 4 (Homo sapiens) (UniProt Q9NPH5). Description: NOX4-dependent H2O2 signal modulators, primary screen, NOX inhibitor project, cell-based, HEK293-NOX4, tetracycline-induced, Amplex Red fluorescence (AID 1160). The conditions noted are these: 45 min, higher = more signal, called active from +8 up or from −8 down.
The target of assay [10] is NADPH oxidase 5 (Homo sapiens) (UniProt Q96PH1). Description: NOX5-dependent H2O2 signal modulators, primary screen, NOX inhibitor project, cell-based, HEK293-NOX5, Amplex Red fluorescence (AID 1161). The conditions noted are these: HEK293-NOX5, ionomycin, 45 min, higher = more signal.
The nature of assay [11]: A549 cell viability effects, profiling panel, calcein-AM fluorescence, 48 h, basal (AID 1162). Further: test concentration not given here. The following applies: higher = more signal.
Assay [12] in a line: adipocyte viability effects, profiling panel, cell-based, 3T3-L1 adipocytes, calcein-AM fluorescence, 48 h, basal (AID 1163). Further: test concentration not given here. The following applies: 3T3-L1 adipocytes viability, higher = more signal.
A short description of assay [13]: HepG2 cell viability effects, profiling panel, calcein-AM fluorescence, 48 h, basal (AID 1164). Further: test concentration not given here. The conditions noted are these: higher = more signal.
Assay [14] is described as follows: MM1S cell viability effects, profiling panel, calcein-AM fluorescence, 48 h, basal (AID 1165).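 Further: viability of MM1S multiple myeloma cells under basal unstimulated conditions; test concentration not given here.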 The following applies: higher = more signal.
Assay [15] is described as follows: basal RPMI8226 viability, no added stimulus, profiling panel, cell-based, calcein-AM fluorescence, 48 h, PK04 Diversity Set (AID 1166).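 Further: cells grown under basal conditions without added stimulus; test concentration not given here.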 The conditions noted are these: RPMI8226 myeloma viability, higher = more signal.
Assay [16] can be described thus: basal HepG2 mitochondrial membrane potential changes, profiling panel, cell-based, JC-1 fluorescence, 24 h, 100 nL compound (AID 1167). Further: test concentration not given here. The following applies: higher = more signal.
A short description of assay [17]: basal 3T3-L1 adipocyte mitochondrial potential changes, profiling panel, cell-based, JC-1 fluorescence, 3T3-L1 adipocytes, 24 h, 100 nL compound (AID 1168). Further: test concentration not given here. The following applies: JC-1 mitochondrial fluorescence, higher = more signal, called active from +8 up or from −8 down.
The nature of assay [18]: basal RPMI8226 mitochondrial membrane potential changes, profiling panel, cell-based, JC-1 fluorescence, 24 h, 100 nL compound (AID 1169). Further: test concentration not given here. The conditions noted are these: RPMI8226 myeloma, JC-1 mitochondrial potential fluorescence, higher = more signal.
Assay [19] in a line: basal MM1S mitochondrial membrane potential changes, profiling panel, cell-based, JC-1 fluorescence, 24 h, 100 nL compound (AID 1170). Further: test concentration not given here. The following applies: higher = more signal.
The nature of assay [20]: A549 lung cancer cell viability effects, profiling panel, resazurin fluorescence, 24 h, PK04 Diversity Set (AID 1171). Further: test concentration not given here. The following applies: higher = more signal, called active from +8 up or from −8 down. In general terms: Alamar Blue is a resazurin reagent that responds to reducing activity.

NADPH oxidase 5 (Homo sapiens), sequence (Q96PH1 whole entry, looked up): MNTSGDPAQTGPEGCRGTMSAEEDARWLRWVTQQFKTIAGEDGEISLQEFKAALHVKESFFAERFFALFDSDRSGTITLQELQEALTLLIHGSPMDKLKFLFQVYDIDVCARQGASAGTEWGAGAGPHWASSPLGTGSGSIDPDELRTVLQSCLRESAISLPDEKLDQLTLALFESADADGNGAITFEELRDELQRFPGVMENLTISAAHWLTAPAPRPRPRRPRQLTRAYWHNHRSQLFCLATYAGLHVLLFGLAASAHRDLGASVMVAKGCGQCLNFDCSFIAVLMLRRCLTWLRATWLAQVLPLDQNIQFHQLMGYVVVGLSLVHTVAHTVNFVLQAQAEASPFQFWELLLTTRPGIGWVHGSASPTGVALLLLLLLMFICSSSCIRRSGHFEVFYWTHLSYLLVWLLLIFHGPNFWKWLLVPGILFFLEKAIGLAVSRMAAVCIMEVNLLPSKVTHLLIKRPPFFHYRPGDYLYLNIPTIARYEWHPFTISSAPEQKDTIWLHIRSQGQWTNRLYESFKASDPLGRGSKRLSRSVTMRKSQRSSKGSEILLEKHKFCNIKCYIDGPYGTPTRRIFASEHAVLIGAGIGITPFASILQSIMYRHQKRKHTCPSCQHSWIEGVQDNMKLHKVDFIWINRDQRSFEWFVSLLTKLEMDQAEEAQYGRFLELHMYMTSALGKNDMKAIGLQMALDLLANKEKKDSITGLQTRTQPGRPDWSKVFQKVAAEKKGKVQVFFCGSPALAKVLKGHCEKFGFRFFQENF
NADPH oxidase 2 (Homo sapiens), sequence (P04839 whole entry, looked up): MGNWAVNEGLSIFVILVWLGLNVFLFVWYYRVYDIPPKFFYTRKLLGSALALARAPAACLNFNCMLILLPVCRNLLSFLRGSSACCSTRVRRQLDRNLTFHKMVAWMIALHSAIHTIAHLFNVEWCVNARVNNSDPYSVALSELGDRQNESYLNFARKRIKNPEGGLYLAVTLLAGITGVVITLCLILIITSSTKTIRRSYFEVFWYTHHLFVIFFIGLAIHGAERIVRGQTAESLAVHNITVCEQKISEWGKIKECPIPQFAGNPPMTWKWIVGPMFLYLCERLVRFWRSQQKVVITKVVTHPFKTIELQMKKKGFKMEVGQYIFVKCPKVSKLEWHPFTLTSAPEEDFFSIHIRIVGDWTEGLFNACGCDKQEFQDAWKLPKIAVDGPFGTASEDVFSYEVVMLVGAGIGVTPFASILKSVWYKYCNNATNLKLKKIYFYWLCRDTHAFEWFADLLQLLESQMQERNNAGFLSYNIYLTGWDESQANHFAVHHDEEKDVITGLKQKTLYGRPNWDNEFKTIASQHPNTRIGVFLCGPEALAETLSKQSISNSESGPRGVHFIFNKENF
NADPH oxidase 4 (Homo sapiens), sequence (Q9NPH5 whole entry, looked up): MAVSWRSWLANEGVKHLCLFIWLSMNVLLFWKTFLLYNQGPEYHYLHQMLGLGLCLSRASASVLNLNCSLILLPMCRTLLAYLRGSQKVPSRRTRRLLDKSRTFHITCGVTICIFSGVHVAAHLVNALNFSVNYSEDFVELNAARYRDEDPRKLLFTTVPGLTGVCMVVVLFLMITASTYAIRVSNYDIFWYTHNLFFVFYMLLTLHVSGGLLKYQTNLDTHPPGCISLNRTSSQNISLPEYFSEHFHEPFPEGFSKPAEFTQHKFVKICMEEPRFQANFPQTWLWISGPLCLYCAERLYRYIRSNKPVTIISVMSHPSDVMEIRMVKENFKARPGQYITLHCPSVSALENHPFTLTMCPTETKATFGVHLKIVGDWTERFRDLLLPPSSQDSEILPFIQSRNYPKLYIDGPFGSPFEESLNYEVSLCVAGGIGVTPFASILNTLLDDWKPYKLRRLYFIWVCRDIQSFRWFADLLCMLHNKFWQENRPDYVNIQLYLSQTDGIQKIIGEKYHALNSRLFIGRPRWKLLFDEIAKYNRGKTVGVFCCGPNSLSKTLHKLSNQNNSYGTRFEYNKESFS

As to `NC(=O)[C@H]1[C@@H]2C(=O)O[C@@H](c3ccccc3)[C@@H](c3ccccc3)N2[C@@H](c2ccc(O)cc2)[C@]12C(=O)Nc1ccc(C#CC3(O)CCCCCC3)cc12`, the z-score in [1] was 0.359 (inactive); in assay [3] it was 2.63 (inactive); in [4] it was -0.436 (inactive); in assay [5] it was 0.67 (inactive); in assay [6] it was -1.08 (inactive); in [7], 1.54. In addition, the z-score is 0.487 (inactive) in assay [8]; -0.429 (inactive) in assay [9]; -2.14 in [10]; 0.205 in assay [11]; 1.54 in assay [12]; 0.961 in [13]. The z-score was -1.13 in [14]; -4.08 in assay [15]; -1.39 in assay [16]; -0.575 (inactive) in assay [17]; -0.808 in [18]; -0.184 in assay [19]. For the same compound, the z-score in [20] is 0.995 (inactive). Further, in assay [2], the composite z-score stood at 0.354.
As to `CC(C)C[C@H]1NC(=O)[C@H](C)NC(=O)[C@@]23C(=O)N[C@@H](Cc4ccccc4)C2[C@H](C)[C@@]2(C)O[C@H]2C3/C=C/C/C=C\CNC1=O` (stereo not given in full), the z-score was -1.07 (inactive) in assay [1]; 2.71 (inactive) in assay [3]; -0.169 (inactive) in [4]; 0.137 (inactive) in assay [5]; 0.11 (inactive) in [6]; 0.0246 in [7]. Besides, the z-score was -0.232 (inactive) in [8]; 0.83 (inactive) in [9]; -0.234 in assay [10]; -0.0541 in assay [11]; 0.392 in [12]; -0.17 in assay [13]. The z-score in assay [14] is -0.36; in [15] it was -0.659; in [16], -0.482; in [17], -0.752 (inactive); in [18], -0.0616; in [19] it was 1.34. In addition, the z-score in assay [20] is -0.271 (inactive). The same compound showed a composite z-score in [2] of -0.774.
For the compound `COC(=O)C(CC#Cc1ccc2c(c1)[C@]1(C(=O)N2)[C@H](c2ccc(OCCO)cc2)N2[C@H](c3ccccc3)[C@H](c3ccccc3)OC(=O)[C@H]2[C@@H]1C(=O)O)C(=O)OC`, the z-score is 1.55 (inactive) in [1]; 4.99 (inactive) in assay [3]; 0.441 (inactive) in assay [4]; 1.17 (inactive) in assay [5]; -0.121 (inactive) in assay [6]; 0.641 in assay [7]. In addition, the z-score in assay [8] was 1.18 (inactive); in assay [9] it was 0.0107 (inactive); in assay [10], 0.918; in [11], 1.88; in assay [12], -0.0521; in [13], 1.45. For the same compound, the z-score in [14] is 0.47; in assay [15] it was -0.247; in [16] it was -0.0694; in [17], 0.222 (inactive); in assay [18], -0.336; in assay [19], 0.132. The z-score in assay [20] was 0.179 (inactive). In [2], this compound had a composite z-score of 0.685.
As for `COc1ccc([Si](C)(C)[C@H]2[C@H](CCn3cc(CCO)nn3)O[C@@]3(C(=O)N(Cc4cccc(N5C(=O)c6cccc7cccc5c67)c4)c4ccccc43)[C@@H]2C)cc1`, the z-score in assay [1] was 0.652 (inactive); in assay [3] it was 5.3 (inactive); in [4], 2.43 (inactive); in [5], 1.32 (inactive); in [6] it was 1.36 (inactive); in [7], 0.615. Moreover, the z-score in assay [8] is 0.782 (inactive); in assay [9], 1.74 (inactive); in assay [10], 2.97; in assay [11], -1.05; in [12], -0.354; in assay [13], -4.39. The z-score in [14] was -2.83; in assay [15], -4.51; in [16] it was 1.6; in assay [17], 2.9 (inactive); in assay [18], -1.05; in assay [19], -2.03. Also, in assay [20], the z-score is -3.05 (inactive). The same compound had a composite z-score in assay [2] of 0.466.
With `COc1ccc([Si](C)(C)[C@@H]2[C@@H](CC(=O)N(CCO)Cc3ccccc3)O[C@]3(C(=O)N(Cc4ccc(N5CCOC5=O)cc4)c4ccccc43)[C@H]2C)cc1`, the z-score is -1.02 (inactive) in [1]; 8.87 (active) in assay [3]; 1.62 (inactive) in [4]; -0.248 (inactive) in assay [5]; 0.821 (inactive) in assay [6]; -0.16 in [7]. The z-score in [8] was 0.566 (inactive); in assay [9] it was 1.18 (inactive); in [10], 3.4; in assay [11], -0.65; in [12], 0.603; in [13] it was -1.94. Besides, the z-score in assay [14] is -2.35; in [15], -4.21; in assay [16] it was -0.0678; in [17], 1.19 (inactive); in [18] it was -1.01; in assay [19] it was -1.29. In addition, the z-score in [20] was -1.61 (inactive). Also, in assay [2], the composite z-score was -0.0891.
